# Out of some 360,000 compounds screened, about 16,000 (4.4%) were called active. Inconclusive results (about 9%) are left out. Many of the other results were omitted from the sample, so actives are more common in it than they were. A number with no mark means an inactive call. Calls follow the shape of the dose curve; as a rule, active = well fitted inhibition curve with a large enough effect; inconclusive = small, poorly fitted or top-dose-only effect; inactive = no such curve, though single readings can be large or run the other way.
# Target: Bromodomain adjacent to zinc finger domain protein 2B (Homo sapiens) (UniProt Q9UIF8)
# Test: qHTS Assay for Inhibitors of BAZ2B; also: nearly all actives have a fitted effect of over 60% in size
# Conditions: AlphaScreen BAZ2B-H3K14Ac peptide displacement; series mostly up to 114 µM; activity change, negative = inhibition: at the top concentration
# How it was run: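 Protein-peptide AlphaScreen: BAZ2B 50 nM, b-H3K14Ac 50 nM, 1x PBS pH 7.4 + 0.01% Tween-20. Preincubation 30 min RT; cpd 30 min RT (top 110 uM); beads 20 min RT, light-protected.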
# % is scaled to controls: 0 for no effect and ±100 for the full control effect; potency is read from the fitted curve at half-maximal effect.
# Sequence of Bromodomain adjacent to zinc finger domain protein 2B (Homo sapiens) (Q9UIF8 whole entry, looked up, the tested form may be a part): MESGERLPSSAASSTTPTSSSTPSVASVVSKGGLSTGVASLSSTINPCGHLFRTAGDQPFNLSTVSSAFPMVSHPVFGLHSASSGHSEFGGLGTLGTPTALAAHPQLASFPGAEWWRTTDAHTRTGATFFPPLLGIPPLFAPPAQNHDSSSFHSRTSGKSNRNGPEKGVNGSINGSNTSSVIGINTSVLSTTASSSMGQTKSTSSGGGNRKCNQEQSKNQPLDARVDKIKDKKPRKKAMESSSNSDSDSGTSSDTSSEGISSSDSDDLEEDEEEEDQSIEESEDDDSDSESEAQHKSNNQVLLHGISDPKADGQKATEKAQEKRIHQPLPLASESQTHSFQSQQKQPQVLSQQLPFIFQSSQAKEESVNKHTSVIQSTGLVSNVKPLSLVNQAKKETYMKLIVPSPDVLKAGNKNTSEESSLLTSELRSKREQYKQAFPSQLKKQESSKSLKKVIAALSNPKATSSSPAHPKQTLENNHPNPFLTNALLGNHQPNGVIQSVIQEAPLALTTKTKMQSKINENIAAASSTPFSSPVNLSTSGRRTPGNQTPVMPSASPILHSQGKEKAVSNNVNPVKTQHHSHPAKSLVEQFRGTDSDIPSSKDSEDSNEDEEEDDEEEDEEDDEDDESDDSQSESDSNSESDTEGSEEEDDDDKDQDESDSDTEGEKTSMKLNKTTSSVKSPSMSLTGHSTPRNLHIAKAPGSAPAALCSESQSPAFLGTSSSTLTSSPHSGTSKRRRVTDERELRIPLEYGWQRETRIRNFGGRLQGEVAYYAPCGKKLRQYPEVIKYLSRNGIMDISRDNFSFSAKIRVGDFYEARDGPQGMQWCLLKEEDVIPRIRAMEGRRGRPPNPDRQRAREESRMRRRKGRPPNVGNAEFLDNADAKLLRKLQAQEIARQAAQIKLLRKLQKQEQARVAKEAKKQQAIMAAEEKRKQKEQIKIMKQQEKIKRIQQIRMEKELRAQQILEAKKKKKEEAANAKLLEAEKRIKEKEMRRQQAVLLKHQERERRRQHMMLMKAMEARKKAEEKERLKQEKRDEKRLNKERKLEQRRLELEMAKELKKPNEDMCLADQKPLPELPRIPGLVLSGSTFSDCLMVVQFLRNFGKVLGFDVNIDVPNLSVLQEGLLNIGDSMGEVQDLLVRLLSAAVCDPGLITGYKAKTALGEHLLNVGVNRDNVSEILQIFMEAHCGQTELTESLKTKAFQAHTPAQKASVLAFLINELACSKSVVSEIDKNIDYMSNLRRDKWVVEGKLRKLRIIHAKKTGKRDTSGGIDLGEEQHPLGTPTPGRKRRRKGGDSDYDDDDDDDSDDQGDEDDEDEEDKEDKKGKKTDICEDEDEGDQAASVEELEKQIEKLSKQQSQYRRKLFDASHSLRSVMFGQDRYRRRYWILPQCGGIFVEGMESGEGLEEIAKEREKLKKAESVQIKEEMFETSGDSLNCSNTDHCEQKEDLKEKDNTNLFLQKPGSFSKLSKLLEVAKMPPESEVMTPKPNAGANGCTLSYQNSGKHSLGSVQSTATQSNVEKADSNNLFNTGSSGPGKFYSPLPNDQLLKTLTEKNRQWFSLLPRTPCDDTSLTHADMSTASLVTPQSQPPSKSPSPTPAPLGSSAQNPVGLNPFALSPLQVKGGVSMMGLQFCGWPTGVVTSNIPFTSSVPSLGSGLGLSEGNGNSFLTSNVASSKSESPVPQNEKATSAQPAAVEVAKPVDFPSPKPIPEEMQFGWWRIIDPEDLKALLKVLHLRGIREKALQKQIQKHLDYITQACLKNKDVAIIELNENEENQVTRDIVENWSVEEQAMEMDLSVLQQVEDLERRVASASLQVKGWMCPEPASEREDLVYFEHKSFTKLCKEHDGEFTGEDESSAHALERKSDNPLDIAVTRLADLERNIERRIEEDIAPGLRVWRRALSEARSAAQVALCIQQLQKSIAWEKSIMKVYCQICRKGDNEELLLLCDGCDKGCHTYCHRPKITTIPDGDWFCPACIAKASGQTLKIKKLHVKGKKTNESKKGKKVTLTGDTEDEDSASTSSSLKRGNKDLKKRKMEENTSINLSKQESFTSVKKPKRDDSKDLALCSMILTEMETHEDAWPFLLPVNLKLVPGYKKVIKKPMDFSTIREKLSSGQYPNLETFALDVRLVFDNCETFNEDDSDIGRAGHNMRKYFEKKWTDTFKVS
SMILES,"activity change, negative = inhibition",Potency
Cc1ccc(/C=C2/SC(=S)N(CCC(=O)NCCCN3CCOCC3)C2=O)cc1,-37.2%,–
COc1ccc(NC(=O)CSc2nnc(-c3cccs3)n2Cc2ccco2)cc1OC,-1%,–
CCN(CC)S(=O)(=O)c1ccc2c(c1)N(CC(=O)NCc1ccccc1)C(=O)CS2,4.1%,–
Cc1nc(Nc2ccc3c(c2)OCCO3)c2nnn(Cc3ccccc3Cl)c2n1,-6.54%,–
CC(C)c1ccc(NC(=O)CN(C)S(=O)(=O)c2ccc3c(c2)c(=O)n(C)c(=O)n3C)cc1,-2.58%,–
Cc1ccc(Nc2nnc(-c3ccc(C)c(S(=O)(=O)N4CCCCC4)c3)c3ccccc23)cc1,8.32%,–
CCc1c(C)nc2cc(-c3cccs3)[nH]n2c1=O,2.81%,–
CCOC(=O)C1=C(C)NC(SC)=NC1c1ccccc1 (stereo unspecified),2.29%,–
CCc1ccc(NC(=O)CN2CCSc3ccc(S(=O)(=O)N4CCCC4)cc32)cc1,-26.5%,–
CCOc1ccc(C2C(C#N)=C(N)N(N(C)C)C3=C2C(=O)CCC3)cc1 (stereo unspecified),-12.8%,–
COc1ccc(C(=O)Nc2ccccc2C(=O)N2CCN(c3ccccc3)CC2)cc1,-20.7%,–
Cc1ccc(NC(=O)c2cc3ccccc3o2)cc1,-1.9%,–
S=C(NCCc1ccccc1)Nc1ccccc1,-12.7%,–
COc1ccc(-c2cc(C(=O)NC(Cc3c[nH]c4ccccc34)C(=O)O)c(C)o2)cc1OC (stereo unspecified),–,50.1 µM (active)
Cc1cc(C)c(OCC(=O)N/N=C/c2ccco2)c(C)c1,3.11%,–
COc1ccc(NC(=S)NCC2CCN(c3ccc(OC)cc3)C2)cc1 (stereo unspecified),–,31.6 µM (active)
CC(C)=C(NC(=O)c1ccccc1)C(=O)N/N=C(\C)c1ccccc1O,-7%,–
CC1CCCN(c2csc3ccc(F)cc3c2=O)C1 (stereo unspecified),-14.5%,–
CCOC(=O)N1CCc2c(sc3c2c(=O)n(-c2ccc(CC)cc2)c(=O)n3C)C1,2.66%,–
CSc1cccc(NC(=O)CN2C(=O)CCc3cc(S(=O)(=O)N4CCCCC4)ccc32)c1,-3.68%,–
O=C(CCCCCN1C(=O)c2cccc3cccc(c23)C1=O)NCc1ccco1,5.06%,–
COC(C(=O)Nc1ccc(C(C)=O)cc1)c1ccccc1 (stereo unspecified),6.93%,–
CCn1c(C)c(C)c2cc(C(=O)NCCc3cc(OC)ccc3OC)ccc21,–,31.6 µM (active)
COc1ccccc1NC(=O)c1oc2ccccc2c1NC(=O)C(C)C,0.844%,–
COc1cccc2c1cc1c(=O)n(CC(=O)N3CCN(c4ccccc4)CC3)nc(C)n12,0.516%,–
O=C(CSc1nccn1-c1ccc(F)cc1)Nc1cccc2ccccc12,–,7.94 µM (active)

SMILES,"activity change, negative = inhibition",Potency
O=C(CCc1ccccc1)NNc1ccc(F)cc1,-4.02%,–
Cc1cccc(N2CCN(c3ccc(C(=O)O)cc3NC(=O)c3ccccc3F)CC2C)c1 (stereo unspecified),–,56.2 µM (active)
c1ccc(COc2ccccc2CNCc2cccnc2)cc1,-30.5%,–
Cc1ccc(C)n1-c1nnc(N2CCC(C(=O)NCc3ccccc3Cl)CC2)s1,-14.5%,–
C#CCOCCOCCOCCNc1nc(N2CCN(C(=O)[C@H](CCC(=O)O)n3cc(C(N)CO)nn3)CC2)nc(N2CCN(C(=O)[C@H](CCCCN)n3cc(C(N)CC(C)C)nn3)CC2)n1 (stereo partly specified),–,44.7 µM (active)
Cc1ccc(-c2nnc(Nc3cccc(Br)c3)c3ccccc23)cc1S(=O)(=O)NCC1CCCO1 (stereo unspecified),-2.37%,–
COC(=O)c1cc(NC(=O)c2cnc(SC)nc2-c2ccccc2)cc(C(=O)OC)c1,2.05%,–
COc1ccc(CNC(=O)c2ccc3c(O)c(S(=O)(=O)c4ccccc4)c(=O)[nH]c3c2)cc1,-23.6%,–
Oc1ccc(Br)cc1C=Nc1ccc2[nH]ncc2c1,-29.7%,–
COc1ccc(S(=O)(=O)n2nc(C)c(S(=O)(=O)N3CCCCCC3)c2C)cc1,-5.25%,–
O=S(=O)(c1cccs1)N1CCN(Cc2ccccc2)CC1,4.84%,–
O=C(CCN1C(=O)/C(=C/c2cccs2)SC1=S)NNC(=O)c1cccc(O)c1,-6.89%,–
Cc1ccc(-c2nc(SCC(=O)Nc3ccccc3OC(F)F)c3c(C)c(C(=O)O)sc3n2)cc1,–,44.7 µM (active)
CCN1CCN(CCCNC(=O)c2cnn(-c3ccc(C)cc3C)c2C2CCN(C(=O)OC(C)(C)C)CC2)CC1,4.75% [at 57.1 µM],–
Cc1nn(-c2ccc(N3CCCCC3)nn2)c(C)c1CCC(=O)NCc1ccc(F)cc1,–,79.4 µM (active)
COc1ccc(N2CCN(c3ccc([N+](=O)[O-])cc3Cl)CC2)cc1,–,10 µM (active)
O=C(/C=C/c1ccccc1)N1CCN(Cc2cc(=O)n3nc(-c4ccccc4F)sc3n2)CC1,3.61%,–
Cc1ccc(NC(=O)CN2C(=O)CC(C)Sc3ccccc32)c(C)c1 (stereo unspecified),-10.4%,–
CCOc1ccc(Nc2c(S(=O)(=O)c3ccccc3)cnc3ccccc23)cc1,-29.1%,–
CCOc1ccccc1N(CC)C(=O)c1cc2ccc3cccnc3c2[nH]1,-0.472% [at 57.1 µM],–
COc1ccc(CNC(=O)CSc2nc3ccccc3nc2Cc2ccccc2)cc1,3.24%,–
Cc1ccc(S(=O)(=O)n2nc(-c3ccc(Cl)cc3)nc2NCc2ccccc2)cc1,3.65%,–
N#Cc1ccsc1NC(=O)CN1CCN(S(=O)(=O)c2cc(Cl)ccc2Cl)CC1,-11.6%,–
CCOC(=O)C1Sc2[nH]c(=O)sc2C(c2ccc(Cl)cc2)C1C(=O)OCC (stereo unspecified),–,50.1 µM (active)
CCOc1ccc(NC(=O)c2c(NCc3cccc(OC)c3OC)sc3c2CCC3)cc1,-1.31%,–
COc1cc(/C=C2/C(=O)NN(c3ccc(F)cc3)C2=O)cc([N+](=O)[O-])c1O,–,39.8 µM (active)

SMILES,"activity change, negative = inhibition",Potency
CCC(=O)Nc1c(C(=O)N2CCN(c3ccc(F)cc3)CC2)oc2ccccc12,-0.938% [at 57.1 µM],–
COc1ccc(-c2c3c(=O)n(C)c(=O)n(C)c3c3c(C)nc4ccccc4n23)cc1,4.79%,–
O=S(=O)(NCCc1nnc2ccc(SCc3ccc(Cl)cc3Cl)nn12)c1ccccc1,-33.8%,–
CC(=O)NCc1ccc(-c2csc(NC(=O)CCCc3nc4ccccc4c(=O)[nH]3)n2)cc1,-1.79%,–
c1ccc(C(c2ccccc2)N2CCN(Cc3nnnn3C3CCCCC3)CC2)cc1,4.36%,–
COc1cccc(N2CCN(S(=O)(=O)c3cc(Br)cc4c3N(C(=O)C3CC3)CC4)CC2)c1,-3.33%,–
Cc1ccc(S(=O)(=O)N(CC(=O)Nc2ccc(Cl)cc2Cl)c2ccccc2C)cc1,-13.1%,–
COc1ccccc1-c1noc(-c2ccc(NCc3ccccc3)c([N+](=O)[O-])c2)n1,-4.93%,–
COc1ccc(N2C(=O)CSC23C(=O)N(Cc2cccc(F)c2)c2ccccc23)cc1Cl (stereo unspecified),-22.3%,–
CCOc1ccc(CCNC(=O)c2cc3c(=O)n(C)c4ccccc4c3n2C)cc1,-3.88%,–
COc1ccccc1CNc1nccn(-c2ccc(F)cc2)c1=O,-18.1%,–
COc1cccc(C(=O)NC2=NC(c3ccc(N(C)C)cc3)CC(=O)N2)c1 (stereo unspecified),-14.6%,–
COc1ccc(-c2cc(C(F)(F)F)nc(SCC(=O)N(C)Cc3ccccc3)n2)cc1OC,-1.08%,–
Cn1c(SCc2ccc(F)cc2)nnc1-c1ccncc1,5.73%,–
O=C(CNCc1ccco1)Nc1cc(S(=O)(=O)N2CCOCC2)ccc1N1CCCC1,–,50.1 µM (active)
COc1ccc(OCCCn2c(C)nc3cc(C)c(C)cc32)cc1,-28.9%,–
Cc1ccc(OCc2nc(C#N)c(N3CCCC3)o2)cc1,7.75%,–
CCC(CC)c1nn2cc(-c3ccccc3)nc2s1,12.6%,–
Cc1ccc(CCNC(=O)c2ccc3c(c2)N(Cc2cc(C)ccc2C)C(=O)c2ccccc2S3=O)cc1 (stereo unspecified),-17.4%,–
CC1Cc2cc(S(=O)(=O)CCC(=O)Nc3ccc(F)c(Cl)c3)ccc2N1C(=O)C1CC1 (stereo unspecified),-6.1%,–
Cc1ccc2nc(COc3cccc(NC(=O)c4ccccc4Cl)c3)cc(=O)n2c1,6.72%,–
COc1ccc(-c2nc(SCC(=O)N3CCCCC3C)n[nH]2)cc1 (stereo unspecified),2.94%,–
CC1CCCN(C(=O)c2cc(-c3ccco3)nc3ccccc23)C1 (stereo unspecified),2.27%,–
COc1ccc(/C=C2\SC(=S)N(CC(=O)NNC(=O)c3ccncc3)C2=O)cc1,-3.39%,–
CC(C)(C)OC(=O)NCCCCCNC(=O)c1[nH]cnc1C(=O)Nc1nccs1,–,31.6 µM (active)
CNC(=O)c1cccc2nc3ccccc3nc12,–,50.1 µM (active)

SMILES,"activity change, negative = inhibition",Potency
CN(C(=O)COC(=O)c1nc(Cl)ccc1Cl)C1CCS(=O)(=O)C1 (stereo unspecified),0.742%,–
Cc1ccc(-c2cn3c(n2)sc2cc(C(=O)NCc4cccs4)ccc23)c(C)c1,55.2%,–
CCOc1ccccc1N(CC)C(=O)Nc1cn(C)c(=O)c2ccccc12,6.05%,–
Cc1cccc(NC(=O)CSc2nc3c([nH]c4ccccc43)c(=O)n2-c2cc(C)cc(C)c2)c1,3.67%,–
Cc1cccc(NC(=O)Cn2nc(-c3ccc(Cl)cc3)c3ccccc3c2=O)c1,-1.81%,–
Cc1nc(N2CCOCC2)c2c(C(=O)NCc3cccc(Cl)c3)c(C)oc2n1,9.33% [at 57.1 µM],–
Cc1csc(Nc2ccc(Cl)cc2)[n+]1-c1ccc(Cl)cc1,–,12.6 µM (active)
O=C1c2ccccc2C2=Nc3ccccc3SC(c3ccccc3F)C12 (stereo unspecified),–,8.91 µM (active)
CC(=O)c1sc(NC(=O)C2=NN(c3ccccc3)C(=O)CC2)nc1C,–,70.8 µM (active)
CCOC(=O)C1=C(C)N=C2c3ccccc3C(=O)C2C1c1ccc(Br)cc1 (stereo unspecified),–,22.4 µM (active)
Cc1c(Cl)cccc1NC(=O)C1CCCN(c2ncnc3onc(C)c23)C1 (stereo unspecified),8.64% [at 57.1 µM],–
CCOc1cccc(CNC(=O)c2ccc(N3CCCC3)c(NC(=O)Nc3ccccc3CC)c2)c1,-11.9%,–
Cc1nnc(NC(=O)CSc2nccn2-c2cccc(C)c2C)s1,-29.9%,–
CCOCCc1nn2c(=O)cc(COC(=O)CNC(=O)c3ccc(C(C)(C)C)cc3)nc2s1,-6.71%,–
O=S(=O)(c1ccccc1)c1nc(-c2ccccc2F)oc1NCc1cccnc1,-33.6%,–
CCOC(=O)c1c(S(=O)(=O)NCC(=O)Nc2ccc(Cl)c(C(F)(F)F)c2)c(C)n(C)c1C,-14.6%,–
COc1cc(Cl)c(C)cc1NC(=O)CCc1nc2cccnc2n1Cc1cccs1,-18%,–
Cc1cccc(NC(=O)C2CCCN2S(=O)(=O)c2cccc3nsnc23)c1C (stereo unspecified),-17.8%,–
COc1cccc(OC)c1OCCN1CCN(C(=O)c2ccco2)CC1,-6.15%,–
O=C1CSC(=S)N1/N=C/c1ccc(O)c([N+](=O)[O-])c1,–,50.1 µM (active)
Cc1cc2oc(C(=O)N(Cc3ccc(Cl)cc3)Cc3ccco3)c(C)c2cc1Cl,-4.19%,–
Cc1ccc(Cn2c(CCCNC(=O)C3CCCCC3)nc3ccccc32)cc1,-12.3%,–
CCCCCn1c(=O)[nH]c2cc(C(=O)Nc3cc(C)cc(C)c3)ccc2c1=O,3.99%,–
